Source: article PMC5540273 (PLoS ONE, 2017)

These compounds were tested on AXL. Details: concentration: 1 μM, replicates: in singlicate; n = 1.
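Note: KINOMEscan kinase panel screen.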

| Compound | %Inh |
| --- | --- |
| Cc1cccc(-c2cc(-c3c[nH]nc3-c3ccccn3)ccn2)c1 [GW679395] | 0% |
| COc1ccc(-c2coc3ccc(-c4nnc(SCc5cccc(C#N)c5)o4)cc23)cc1 | 21% |
| COc1ccc(CNC(=O)NC2CCN(c3ccnc(Nc4ccc(F)cc4)n3)C2)cc1 (stereo not drawn) [GSK1379706] | 10% |
| COc1cc2ncn(-c3cc(OCc4ccncc4Br)c(C(N)=O)s3)c2cc1OC [GW854278] | 30% |
| Cc1nnc(-c2ccc(C)c(-c3ccc(C(=O)O)cc3)c2)o1 [GW608005] | 0% |
| COc1cc2ncn(-c3cc(OCCCc4ccccc4)c(C(N)=O)s3)c2cc1OC [GSK205189] | 13% |
| Cc1cc(Nc2nc(-c3cccc(C)n3)nc3ccccc23)ccn1 [GW872411] | 0% |
| Cc1ccc(-c2ccc3c(ccc4sc5c(c43)NC[C@@H](C)N=C5N(C)C)n2)cn1 | 0% |
| CCc1ccc(-c2ccc3c(c2)-c2nn(C)cc2S(=O)(=O)N3C)cc1 | 8% |
| Nc1n[nH]c2ncc(-c3ccccc3)cc12 [SB-517081] | 0% |
| Nc1ncnc2c1ncn2-c1cccc2ccccc12 [SKF-97184] | 0% |
| O=C(NCCNc1ccnc(Nc2ccc(F)cc2)n1)Nc1ccc2c(c1)OCO2 [GSK1379882] | 0% |
| O=C(Nc1n[nH]c2nc(-c3ccccc3)c(Br)cc12)C1CC1 [SB-708998] | 0% |
| Cl.NS(=O)(=O)c1cccc(Nc2cc(-c3ccc(F)cc3)n[nH]2)c1 [GW824645] | 0% |
| O=C(Nc1ccc2c(c1)OCO2)NC1CCN(c2ccnc(NCc3ccc(F)cc3)n2)CC1 [GSK1379859] | 2% |
| CC(C)(C)c1ccc(C(=O)Nc2cn3cc(-c4ccccc4)ccc3n2)cc1 | 0% |
| C[C@@H]1CC[C@H](C(=O)NC2CCCCC2)CN1c1cc(-c2ccc3c(N)n[nH]c3c2)nc(N)n1 [GSK2291363] | 4% |
| O=C(Nc1n[nH]c2nc(-c3ccccc3)c(Cl)cc12)C1CC1 [SB-734909] | 0% |

| Compound | %Inh |
| --- | --- |
| COC(=O)c1c(-c2ccccc2)c2cc(Br)ccc2c(=O)n1Cc1ccc(NC(=O)CCC(=O)O)cc1 | 0% |
| O=C(Nc1n[nH]c2cc(-c3ccccc3F)ccc12)C1CC1 [SB-733371] | 16% |
| Cc1nc(N(C)[C@H]2CN(C(=O)CC#N)CC[C@H]2C)c2cc[nH]c2n1 | 9% |
| Cc1nn2c(=O)cc(N3CCOCC3)nc2n1Cc1cccc(Cl)c1Cl [GSK2342769] | 4% |
| Cc1cccc(-c2nc(Nc3ccc4c(cnn4C)c3)c3ccccc3n2)n1 [GW876731] | 25% |
| FC(F)(F)c1ccc(-c2ncn(CCCN3CCOCC3)c2-c2ccncc2)cc1 [SB-217780] | 40% |
| COc1cc(Nc2ccnc3ccc(C(F)(F)F)cc23)cc(OC)c1OC [GW577382] | 12% |
| CCS(=O)c1ccc(-c2coc3ccc(-c4nnc(C)o4)cc23)cc1 (stereo not drawn) | 0% |
| O=c1cc(N2CCOCC2)nc2n(Cc3ccc(F)c(Cl)c3)ccn12 [GSK2297099] | 0% |
| CCC(=O)c1c(-c2ccccc2)c2cc(Cl)ccc2c(=O)n1Cc1cc(S(C)(=O)=O)n(CCC(C)(C)O)n1 | 10% |
| Cn1c(=O)c(F)c(Nc2ccc(I)cc2F)c2c(=O)n(OC[C@H](O)CO)cnc21 | 10% |
| COc1cc(OC)cc(-c2cc3cnc(N)nc3nc2NC(=O)NC(C)(C)C)c1 | 0% |
| Fc1cccc(CSc2nnc(-c3ccc4c(c3)CCO4)o2)c1 | 0% |
| COc1cc(Nc2nccc(N3CCC(NC(=O)C4COc5ccccc5O4)C3)n2)cc(OC)c1OC (stereo not drawn) [GSK1379761] | 17% |
| O=C1NC(=O)C(c2ccccc2)=C1Nc1cccc(O)c1 [SB-390534] | 27% |
| CN(C)c1cc(-c2ccc3c(N)n[nH]c3c2)nc(N)n1 [GSK2219329] | 0% |
| Cc1ccc(Oc2ccc(Nc3ncnc4cc[nH]c34)cc2C)cn1 | 25% |
| CN1C(=O)C(Nc2ccccc2)=C(c2ccccc2)C1=O [SB-300079] | 0% |
